Compounds with a hit are over-represented: about 15% of the library has one in this group of screens.
SARS PLP yeast: SARS-CoV PLP inhibition in yeast; S. cerevisiae expressing SARS-CoV PLpro, growth rescue; Potency, µM (highest dose often 32.9 µM), without a hit: at the highest dose activity, positive = growth rescue, most hits filed as activators; hit rate 0.19% among 330,000; AID 485353; calls by dose curve; note: potency is the fitted concentration of half-maximal effect; 0% is about no effect; nearly all actives have a fitted effect of over 55% in size
Sm TGR block: inhibitors of Schistosoma mansoni thioredoxin glutathione reductase; purified TGR, DTNB reduction, TNB absorbance 405 nm; hit rate 3% among 360,000; AID 485364; Potency, µM (top dose mostly 114 µM), without a hit: at the highest dose activity change, negative = inhibition, usual class: inhibitors; note: potency is the fitted concentration of half-maximal effect; % is set by controls: 0 for no effect and ±100 for the full control effect; nearly all actives have a fitted effect of over 60% in size
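TGR 20 nM + NADPH 100 uM (dispensed conc.), cpd preinc 15 min RT; start with NADPH (500 uM addition) then DTNB (15 mM addition). Kinetic TNB absorbance, 405 nm filter. Four-parameter Hill fit across titration.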
Pf growth 48h: P. falciparum growth inhibition at 48 hours (one generation) | P. falciparum luciferase growth in erythrocytes, 48 h | Potency, µM (top dose mostly 28.7 µM), without a hit: top-dose activity change, negative = inhibition, usual class: inhibitors | hit rate 5.9% among 310,000 | AID 504832; note: potency is the fitted concentration of half-maximal effect; % is set by controls: 0 for no effect and ±100 for the full control effect
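First compound was added to culture medium, then infected red cells at 0.1% parasitemia and 2% hematocrit (final). After incubation at 37 C under 5% CO2, luciferase detection reagent was dispensed and light output recorded.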
HCMV antiviral: blocks human cytomegalovirus replication; hit rate 4.5% among 410,000; HFF cells, HCMV-luciferase reporter, 72 h; hits give low values; activity change, negative = inhibition, % at 57.5 µM; AID 1259415; in the data active = activity change below about -60%; inconclusive = no clear call, values can overlap the other calls; inactive = above about -39%; note: % is set by controls: 0 for no effect and ±100 for the full control effect
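Steps: HFFs plated, 16 h 37C; compounds added; HCMV-luciferase added to MOI 1 PFU/cell; 72 h 37C; OneGlo reagent, 5 min room temperature; luminescence read, normalized to controls.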
Pf growth 96h: inhibits malaria parasite growth, 96 h; P. falciparum luciferase reporter growth, 96 h; Potency, µM (doses to about 28.7 µM), inactives show at the top dose activity change, negative = inhibition, actives largely listed as inhibitors; hit rate 6.9% among 320,000; AID 504834; note: potency is the fitted concentration of half-maximal effect; % is set by controls: 0 for no effect and ±100 for the full control effect
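P. falciparum expressing integrated firefly luciferase grown in erythrocytes (2% hematocrit, 0.05% parasitemia final) with compounds for 96 hours at 37 C, 5% CO2. Growth inhibition read as loss of luminescence after adding luciferase detection reagent.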
HCV inh: HCV inhibition; Huh7.5.1 HCVcc-Cre infection, luciferase reporter, 44 h; Potency, µM (highest dose often 41.8 µM), for the others: top-dose activity change, negative = inhibition, usual class: inhibitors; hit rate 3.4% among 340,000; note: potency is the fitted concentration of half-maximal effect; % is set by controls: 0 for no effect and ±100 for the full control effect
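Luciferase read-out (15 sec integration) after a 15 min room-temperature substrate step quantifies HCVcc-Cre infection. Cells, 1,000 per well, had compound added 4 h post-plating, then virus at ~0.5 moi, and were cultured 44 h.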
Starred values were filed as active, the others as inactive; ? = inconclusive; nt = no result given. Unless noted, calls come from the whole dose curve; as a rule, active = well fitted curve in the direction sought with a large enough effect; inconclusive = small, poorly fitted or top-dose-only effect, or another doubt; inactive = no such curve, though single readings can be large; an effect the other way counts as inactive or inconclusive.

SMILES | SARS PLP yeast | Sm TGR block | Pf growth 48h | HCMV antiviral | Pf growth 96h | HCV inh
Cc1c(C(=O)NCCN(C)C)oc2c1-c1nn(Cc3cccc(Cl)c3)cc1CC2 | nt | 2% | nt | -68* | nt | nt
CC(=O)c1c(C)[nH]c(C(=O)CN2CCN(S(=O)(=O)c3ccc(C(C)C)cc3)CC2)c1C | -5% | ? | 12µM* | -27 | 12µM* | ?
c1ccc(N/N=C(\Cc2nc3ccccc3[nH]2)c2ccccc2)cc1 | -50% | -2% | -86% | 31 | ? | -9%
CCOC(=O)c1c2c(n(C)c1C)C(=O)C(=O)c1ccc(Br)cc1-2 | nt | nt | nt | -97* | nt | ?
CC(=O)c1ccc(S(=O)(=O)NCC(=O)N2CCN(C/C=C/c3ccccc3)CC2)cc1 | 1% | 7.9µM* | 12µM* | -11 | 12µM* | -7%
CCCC1=C(C(=O)OCC)C(c2cccs2)C(C#N)=C(N)O1 (configuration not stated) | 1% | ? | nt | 12 | ? | 18%
CCOC(=O)c1c(NC(=O)COC)sc(C(C)=O)c1C | -4% | 4% | 52% | 61 | 18% | 28µM*
Cc1oc2ccc(O)c(CN3CCCCCC3)c2c1C(=O)Nc1cccc(C(F)(F)F)c1 | nt | -1% | nt | -86* | nt | nt
NC(=O)c1nnn(-c2cccc(C(F)(F)F)c2)c1-c1ccccc1 | -2% | 11% | 16% | -11 | 13% | 6%
CC(C(=O)NC1CCCC1)N(C(=O)c1ccc(-c2ccccc2)[nH]1)c1ccccc1F (configuration not stated) | -16% | -13% | 13µM* | -13 | ? | -49%
COc1cc(Cl)c(C)cc1NC(=O)CNC(C)c1ccccc1OC (configuration not stated) | -8% | -1% | -12% | 4 | 9.3µM* | ?
O=C(CCCN1C(=O)c2ccccc2C1=O)NCc1ccco1 | ? | -15% | 13% | -4 | -20% | -4%
CCN(Cc1ccccc1)c1ccc(/C=N/N=C(N)N)cc1 | 3% | -10% | 1.5µM* | -62* | 1.7µM* | ?
COC(=O)c1ccc(S(=O)(=O)NCc2ccco2)n1C | 2% | 35µM* | 0% | 11 | 1% | 2%
O=C(O)Cn1c(=O)c(-c2ccccc2)nc2ccccc21 | 2% | -1% | 13% | 6 | 7.4µM* | 29%
c1ccc(-c2nc3ccccn3c2NCc2ccc3c(c2)OCO3)cc1 | 1% | 2% | ? | 26 | 92% | -20%
CC(=O)/C(=N/Nc1cccc(C)c1)N1CCOCC1 | -3% | 50µM* | 12% | -5 | nt | 8%
Cc1cc(NC(=O)C2CCCN(S(=O)(=O)c3cn(C)cn3)C2)ccc1Br (configuration not stated) | nt | 0% | nt | 55 | nt | nt
O=C(CNC(=O)c1ccccc1F)NCc1ccncc1 | -4% | nt | nt | 19 | nt | 26%
Cc1cc(OC(C)C(=O)NCc2cccnc2)c2c(C)c(Cc3ccccc3)c(=O)oc2c1 (configuration not stated) | -1% | 4% | ? | ? | ? | 13µM*
CCCn1c(=O)n(C)c(=O)c2c(SCC(=O)Nc3cc(C)on3)nc(C(C)(C)C)nc21 | -4% | 5% | 10µM* | -3 | ? | 10µM*
CCN1CCN(CCNC(=O)c2ccc3c(c2)N(Cc2ccc(F)cc2)C(=O)/C(=C/c2ccccc2)S3)CC1 | -6% | -5% | 6.6µM* | -81* | 3% | ?
CN(c1ncnc2onc(-c3cccc(Cl)c3)c12)C1CCCCC1 | nt | 5% | nt | -14 | nt | nt
O=C(Cn1ccn(-c2ccc(F)cc2)c(=O)c1=O)Nc1ccc(F)cc1 | nt | 8% | nt | -2 | nt | nt
C=CCNc1nc(C(=O)OCC(=O)Nc2c(Cl)cccc2C(F)(F)F)cs1 | 1% | -5% | 6% | -19 | 68% | -4%
CCN(CC)C(=O)Cn1cc([N+](=O)[O-])cc1[N+](=O)[O-] | nt | nt | nt | -22 | nt | 3%
COc1ccccc1NC(=O)C1CCCN(S(=O)(=O)c2c(C)noc2C)C1 (configuration not stated) | 6% | -1% | -26% | -18 | 4% | 12%
COc1ccc(NC(C)=O)cc1S(=O)(=O)N1CC=C(c2ccccc2)CC1 | 1% | nt | nt | -7 | nt | 7%
